Reference: PubChem BioAssay (NCATS)
Inconclusive results are not listed. Activity calls are given as the source filed them. The call rests on the fitted dose curve; in most records, active means well fitted cell-killing curve with a large enough effect; inconclusive means small, poorly fitted or top-dose-only effect, or effect the other way; inactive means flat fitted curve, though single readings scatter.

How the values were obtained:
Experiment in all cases: Primary qHTS to identify gynecologic anti-cancer compounds using libraries of approved drugs and bioactive compounds (AID 1345084); further: nearly all actives have a fitted effect of over 55% in size
Es-2 = settings: Gynecologic cancer cell panel viability, ATPlite luminescence, 48 h; series mostly up to 57.5 µM
Summary of the method: (§1)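 48 h compound exposure at 37 C, 5% CO2; five-point qHTS. ATPlite luminescence readout of cell ATP.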

HeLa = settings: Gynecologic cancer cell panel viability, ATPlite luminescence, 48 h; series mostly up to 57.5 µM
Summary of the method: as §1

Hek293T = settings: Gynecologic cancer cell panel viability, ATPlite luminescence, 48 h, control line for the selectivity index; series mostly up to 57.5 µM
Summary of the method: as §1

JEG-3 = settings: Gynecologic cancer cell panel viability, ATPlite luminescence, 48 h; series mostly up to 57.5 µM
Summary of the method: as §1

OV90 = settings: Gynecologic cancer cell panel viability, ATPlite luminescence, 48 h; series mostly up to 57.5 µM
Summary of the method: as §1

PA-1 = settings: Gynecologic cancer cell panel viability, ATPlite luminescence, 48 h; series mostly up to 57.5 µM
Summary of the method: as §1

Tov-21-G = settings: Gynecologic cancer cell panel viability, ATPlite luminescence, 48 h; series mostly up to 57.5 µM
Summary of the method: as §1

Tov112D = settings: Gynecologic cancer cell panel viability, ATPlite luminescence, 48 h; series mostly up to 57.5 µM
Summary of the method: as §1

SKOV3 = settings: Gynecologic cancer cell panel viability, ATPlite luminescence, 48 h; series mostly up to 57.5 µM
Summary of the method: as §1
On the % scale 0 is the no-effect control and ±100 the full control effect.

COC(=O)C1C(c2ccc(O)cc2)C(C(=O)OC)C1c1ccc(O)cc1 (stereo unspecified)
inactive: Potency (Es-2) | Potency (HeLa) | Potency (Hek293T) | Potency (JEG-3) | Potency (OV90) | Potency (PA-1) | Potency (Tov-21-G) | Potency (Tov112D)

O=C(O)C[C@H]1CCC(=O)[C@@H]1C/C=C\CCOC1OC(CO)C(O)C(O)C1O (stereo partly specified)
inactive: Potency (Es-2) | Potency (HeLa) | Potency (Hek293T) | Potency (JEG-3) | Potency (OV90) | Potency (PA-1) | Potency (Tov-21-G) | Potency (Tov112D)

CC(C)=CCC/C(C)=C/CC/C(C)=C/CC[C@]1(C)CCc2cc(O)cc(C)c2O1
inactive: Potency (Es-2) | Potency (HeLa) | Potency (Hek293T) | Potency (JEG-3) | Potency (OV90) | Potency (PA-1) | Potency (Tov-21-G) | Potency (Tov112D)

Cc1nn(C)c2c1C(c1ccc(C(F)(F)F)cc1)C(C#N)=C(N)O2 (stereo unspecified)
inactive: Potency (Es-2) | Potency (HeLa) | Potency (Hek293T) | Potency (JEG-3) | Potency (OV90) | Potency (PA-1) | Potency (Tov-21-G) | Potency (Tov112D)

CC1(C)CC[C@]2(C(=O)O)CC[C@]3(C)C(=CCC4[C@@]5(C)CCC(O[C@@H]6OC[C@H](O)[C@H](O)[C@H]6O[C@@H]6O[C@H](CO)[C@@H](O)[C@H](O)[C@H]6O)[C@@](C)(CO)C5CC[C@]43C)[C@@H]2C1 (stereo partly specified)
inactive: Potency (Es-2) | Potency (HeLa) | Potency (Hek293T) | Potency (JEG-3) | Potency (OV90) | Potency (SKOV3) | Potency (Tov-21-G) | Potency (Tov112D)

COc1cc(/C=C/C(=O)O[C@H]2[C@H](O)[C@@H](CO)O[C@@]2(CO)O[C@H]2O[C@H](COC(=O)c3ccc(O)cc3)[C@@H](O)[C@H](O)[C@H]2O)cc(OC)c1OC
inactive: Potency (Es-2) | Potency (HeLa) | Potency (Hek293T) | Potency (JEG-3) | Potency (OV90) | Potency (PA-1) | Potency (Tov-21-G) | Potency (Tov112D)

COc1cc(CC(COC2OC(CO)C(O)C(O)C2O)c2cc(/C=C/CO)cc(OC)c2O)ccc1O (stereo unspecified)
inactive: Potency (Es-2) | Potency (HeLa) | Potency (Hek293T) | Potency (JEG-3) | Potency (OV90) | Potency (PA-1) | Potency (Tov-21-G) | Potency (Tov112D)

CC(=O)[C@@H]1CC[C@]2(C(=O)O)CC[C@]3(C)C(CCC4[C@@]5(C)CC[C@H](O)C(C)(C)C5CC[C@]43C)C12 (stereo partly specified)
inactive: Potency (Es-2) | Potency (HeLa) | Potency (Hek293T) | Potency (JEG-3) | Potency (OV90) | Potency (PA-1) | Potency (Tov-21-G) | Potency (Tov112D)

COC(=O)[C@H](OC(C)=O)[C@H]1C(C)(C)C(=O)[C@H]2CC3=C4CC(=O)O[C@@H](c5ccoc5)[C@]4(C)CCC3[C@@]1(C)C2=O (stereo partly specified)
inactive: Potency (Es-2) | Potency (HeLa) | Potency (Hek293T) | Potency (JEG-3) | Potency (OV90) | Potency (SKOV3) | Potency (Tov-21-G) | Potency (Tov112D)

COC1=CC(=O)O[C@@H](/C=C/c2ccccc2)[C@@H]1O
inactive: Potency (Es-2) | Potency (HeLa) | Potency (Hek293T) | Potency (JEG-3) | Potency (OV90) | Potency (PA-1) | Potency (Tov-21-G) | Potency (Tov112D)

C=C1CC[C@@H]2[C@](C)(CC[C@H](O)[C@@]2(C)CCC=C(C)C)[C@@H]1Cc1c[nH]c2ccccc12
inactive: Potency (Es-2) | Potency (HeLa) | Potency (Hek293T) | Potency (JEG-3) | Potency (OV90) | Potency (PA-1) | Potency (Tov-21-G) | Potency (Tov112D)

CCC(C)C(=O)O[C@@H]1[C@@H](O)[C@@H](O[C@H]2O[C@H](CO)[C@@H](O)[C@H](O)[C@H]2O)O[C@H](CO)[C@H]1O (stereo partly specified)
inactive: Potency (Es-2) | Potency (HeLa) | Potency (Hek293T) | Potency (JEG-3) | Potency (OV90) | Potency (PA-1) | Potency (Tov-21-G) | Potency (Tov112D)

CC1(C)C[C@H]2C3=CCC4[C@@]5(C)CC[C@H](O[C@H]6O[C@H](C(=O)O)[C@@H](O)[C@H](O)[C@H]6O[C@H]6O[C@H](CO)[C@@H](O)[C@H](O)[C@H]6O[C@@H]6O[C@H](CO)[C@@H](O)[C@H](O)[C@H]6O)[C@](C)(CO)C5CC[C@@]4(C)[C@]3(C)CC[C@@]2(C)[C@H](O[C@@H]2OC[C@H](O)[C@H](OC3O[C@H](CO)[C@@H](O)[C@H](O)[C@H]3O)[C@H]2O)[C@@H]1O (stereo partly specified)
inactive: activity change, negative = cytotoxicity (Es-2) 0.0485% [at 6.55 µM] | activity change, negative = cytotoxicity (HeLa) 2.32% [at 6.55 µM] | activity change, negative = cytotoxicity (Hek293T) -1.35% [at 6.55 µM] | activity change, negative = cytotoxicity (JEG-3) 2.5% [at 6.55 µM] | activity change, negative = cytotoxicity (OV90) -1.3% [at 6.55 µM] | activity change, negative = cytotoxicity (SKOV3) -2.8% [at 6.55 µM] | activity change, negative = cytotoxicity (Tov-21-G) 3.65% [at 6.55 µM] | activity change, negative = cytotoxicity (Tov112D) -3.08% [at 6.55 µM]

CC(C)=CCC[C@](C)(O[C@@H]1O[C@H](CO[C@@H]2OC[C@@H](O)[C@H](O)[C@H]2O)[C@@H](O)[C@H](O)[C@H]1O)[C@H]1CC[C@]2(C)[C@@H]1[C@H](O)C[C@@H]1[C@@]3(C)CC[C@H](O[C@@H]4O[C@H](CO)[C@@H](O)[C@H](O)[C@H]4O[C@@H]4O[C@H](CO)[C@@H](O)[C@H](O)[C@H]4O)C(C)(C)[C@@H]3CC[C@]12C
inactive: Potency (Es-2) | Potency (HeLa) | Potency (Hek293T) | Potency (JEG-3) | Potency (OV90) | Potency (SKOV3) | Potency (Tov-21-G) | Potency (Tov112D)

COC(=O)[C@@]1(O)C=CC[C@@H]2[C@@]3(C)C[C@@H](c4ccoc4)OC(=O)[C@H]3CC[C@]21C
inactive: Potency (Es-2) | Potency (HeLa) | Potency (Hek293T) | Potency (JEG-3) | Potency (OV90) | Potency (SKOV3) | Potency (Tov-21-G) | Potency (Tov112D)

COC(=O)C1C(CC(C)=O)C=CC(O)C12Oc1cc(C)cc(O)c1C2=O (stereo unspecified)
inactive: Potency (Es-2) | Potency (HeLa) | Potency (Hek293T) | Potency (JEG-3) | Potency (OV90) | Potency (PA-1) | Potency (Tov-21-G) | Potency (Tov112D)

CCCOc1ccn2c(C(C)=O)cc(-c3ccccc3S(C)(=O)=O)c2c1
inactive: Potency (Es-2) | Potency (HeLa) | Potency (Hek293T) | Potency (JEG-3) | Potency (OV90) | Potency (PA-1) | Potency (Tov-21-G) | Potency (Tov112D)
